# About 79,000 compounds went through this panel and 15% of them were active in at least one assay; those are over-represented in the sample as a whole. Values without a mark were called inactive. Activity calls are given as the source filed them. Cut-off read from the data, not from the text of the source: active = growth inhibition above about 70%; inactive = the rest.
# Tests used:
# [1] = NCI Yeast Anticancer Drug Screen. Data for the rad52 strain (AID 147);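 note: 0% = growth of vehicle-treated control cultures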; settings: S. cerevisiae rad52 mutant growth inhibition, stronger effect = higher value
# Method in brief: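 Growth of repair-deficient yeast cells was compared between compound-treated and vehicle-treated cultures to give percent inhibition.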
# [2] = NCI Yeast Anticancer Drug Screen. Data for the wt1 strain (AID 149);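 note: 0% = growth of vehicle-treated wt1 cultures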; settings: S. cerevisiae wt1 strain (SPY 50644) growth inhibition, stronger effect = higher value
# Method in brief: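 Readout: yeast growth inhibition, normalised to vehicle controls, in the wt1 strain exposed to test compounds.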
# [3] = NCI Yeast Anticancer Drug Screen. Data for the rad50EPP+ strain (AID 151);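 note: 0% = growth of vehicle-treated control cultures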; settings: S. cerevisiae rad50 mutant strain, stronger effect = higher value
# Method in brief: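 Measured: growth inhibition of rad50EPP+ yeast. Reference: vehicle-treated controls. Screen uses strains with defined genetic alterations in DNA damage repair or cell cycle control.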
# [4] = NCI Yeast Anticancer Drug Screen. Data for the mgt1 strain (AID 153); settings: S. cerevisiae mgt1 mutant growth inhibition, stronger effect = higher value
# Method in brief: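 Compounds were applied to mgt1 mutant yeast, and growth was then compared against vehicle-treated control cultures to give percent inhibition.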
# [5] = NCI Yeast Anticancer Drug Screen. Data for the rad50 strain (AID 155);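 note: 0% = growth of vehicle-only cultures of the same strain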; settings: S. cerevisiae rad50 strain growth inhibition, stronger effect = higher value
# Method in brief: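 Compounds were tested on a yeast strain with an engineered DNA damage repair alteration; the reported value is growth inhibition normalised to vehicle treatment.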
# [6] = NCI Yeast Anticancer Drug Screen. Data for the mec2-1 strain (AID 157); settings: S. cerevisiae mec2-1 strain, stronger effect = higher value
# Method in brief: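 Compounds were applied to mec2-1 yeast cells. Their growth was then compared with that of vehicle-treated cultures to give growth inhibition.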
# [7] = NCI Yeast Anticancer Drug Screen. Data for the rad14 strain (AID 159);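 note: 0% = growth of vehicle-treated control cultures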; settings: S. cerevisiae rad14 strain growth inhibition, stronger effect = higher value
# Method in brief: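 Compound-treated yeast with a defined DNA-repair lesion; growth inhibition normalised to vehicle-treated cultures.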
# [8] = NCI Yeast Anticancer Drug Screen. Data for the sgs1 mgt1 strain (AID 161);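 note: 0% = growth of cultures given vehicle only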; settings: S. cerevisiae sgs1 mgt1 strain, stronger effect = higher value
# Method in brief: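 Percent growth inhibition was derived by comparing compound-exposed mutant yeast with vehicle-exposed cultures. The strain carries alterations in DNA damage repair.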
# [9] = NCI Yeast Anticancer Drug Screen. Data for the CLN2oe strain (AID 163);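 note: 0% = growth of vehicle-only control cultures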; settings: S. cerevisiae CLN2oe strain, stronger effect = higher value
# Method in brief: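 Cells of an engineered yeast line with disturbed cell-cycle regulation are treated with compound. Inhibition of growth is then calculated relative to the vehicle-treated reference.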
# [10] = NCI Yeast Anticancer Drug Screen. Data for the cln2 rad14 strain (AID 165);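 note: 0% = growth equal to vehicle treated cultures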; settings: S. cerevisiae cln2 rad14 strain, stronger effect = higher value
# Method in brief: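 Strain: cln2 rad14 yeast, altered in cell cycle control and DNA damage repair. Read-out: growth inhibition vs vehicle.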
# [11] = NCI Yeast Anticancer Drug Screen. Data for the bub3 strain (AID 167); settings: S. cerevisiae bub3 mutant strain, stronger effect = higher value
# Method in brief: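 Growth of a checkpoint-deficient yeast mutant is measured after compound exposure. Values represent inhibition relative to vehicle.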
# [12] = NCI Yeast Anticancer Drug Screen. Data for the wt2 strain (AID 169);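 note: 0% = growth of vehicle-treated yeast cultures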; settings: S. cerevisiae wt2 strain growth inhibition, stronger effect = higher value
# Method in brief: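 Growth of compound-treated yeast is measured and expressed as inhibition relative to vehicle-only controls.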
# [13] = NCI Yeast Anticancer Drug Screen. Data for the mlh1 strain (AID 171);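 note: 0% = growth of vehicle-treated control cultures of the same strain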; settings: S. cerevisiae mlh1 strain growth inhibition, stronger effect = higher value
# Method in brief: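 Test agents were incubated with yeast bearing a defined DNA damage repair or cell cycle control alteration; values are growth inhibition normalised to vehicle-treated cultures.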
# [14] = NCI Yeast Anticancer Drug Screen. Data for the sgs1 strain (AID 173);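 note: 0% = growth of vehicle-only control cultures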; settings: S. cerevisiae sgs1 mutant, stronger effect = higher value
# Method in brief: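 Strain with an altered DNA repair or cell cycle pathway exposed to compound. Growth then measured. Value = inhibition versus vehicle control.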
# [15] = NCI Yeast Anticancer Drug Screen. Data for the mlh1 rad18 strain (AID 175); settings: S. cerevisiae mlh1 rad18 strain growth inhibition, stronger effect = higher value
# Method in brief: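 A repair-deficient yeast strain is exposed to test compound, and growth is scored relative to vehicle-treated controls.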
# [16] = NCI Yeast Anticancer Drug Screen. Data for the rad18 strain (AID 177); settings: S. cerevisiae rad18 mutant growth inhibition, stronger effect = higher value
# Method in brief: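 DNA-repair-defective yeast; compound treatment; growth inhibition scored against vehicle.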
# [17] = at 5.0 µM (retest, dose inferred, filed as 0.5)
# [18] = at 50.0 µM (retest, dose inferred, filed as 5.0)
smiles,measurement,setting,value
CCC[CH2][Sn]([CH2]CCC)([CH2]CCC)/[C](=C/[Si](C)(C)c1ccccc1)c1ccc2c(c1)OCO2,growth inhibition,[1]; at 1.2 µM,11%
same,growth inhibition,[1]; at 3.7 µM,48%
same,growth inhibition,[1]; at 11.0 µM,92% (active)
same,growth inhibition,[1]; at 33.0 µM,90% (active)
same,growth inhibition,[1]; at 100.0 µM,87% (active)
same,growth inhibition,[2]; at 1.2 µM,3%
same,growth inhibition,[2]; at 3.7 µM,15%
same,growth inhibition,[2]; at 11.0 µM,94% (active)
same,growth inhibition,[2]; at 33.0 µM,92% (active)
same,growth inhibition,[2]; at 100.0 µM,89% (active)
same,growth inhibition,[3]; at 1.2 µM,6%
same,growth inhibition,[3]; at 3.7 µM,17%
same,growth inhibition,[3]; at 11.0 µM,33%
same,growth inhibition,[3]; at 33.0 µM,66%
same,growth inhibition,[3]; at 100.0 µM,74% (active)
same,growth inhibition,[4]; at 1.2 µM,0%
same,growth inhibition,[4]; at 3.7 µM,26%
same,growth inhibition,[4]; at 11.0 µM,95% (active)
same,growth inhibition,[4]; at 33.0 µM,92% (active)
same,growth inhibition,[4]; at 100.0 µM,93% (active)
same,growth inhibition,[5]; at 1.2 µM,13%
same,growth inhibition,[5]; at 3.7 µM,72% (active)
same,growth inhibition,[5]; [17],67%
same,growth inhibition,[5]; at 11.0 µM,89% (active)
same,growth inhibition,[5]; at 33.0 µM,87% (active)
same,growth inhibition,[5]; [18],67%
same,growth inhibition,[5]; at 50.0 µM,91.2% (active)
same,growth inhibition,[5]; at 100.0 µM,87% (active)
same,growth inhibition,[6]; at 1.2 µM,-1%
same,growth inhibition,[6]; at 3.7 µM,17%
same,growth inhibition,[6]; [17],27%
same,growth inhibition,[6]; at 11.0 µM,94% (active)
same,growth inhibition,[6]; at 33.0 µM,92% (active)
same,growth inhibition,[6]; [18],27%
same,growth inhibition,[6]; at 50.0 µM,93.7% (active)
same,growth inhibition,[6]; at 100.0 µM,91% (active)
same,growth inhibition,[7]; at 1.2 µM,1%
same,growth inhibition,[7]; at 3.7 µM,24%
same,growth inhibition,[7]; at 11.0 µM,95% (active)
same,growth inhibition,[7]; at 33.0 µM,93% (active)
same,growth inhibition,[7]; at 100.0 µM,93% (active)
same,growth inhibition,[8]; [17],75% (active)
same,growth inhibition,[8]; [18],75% (active)
same,growth inhibition,[8]; at 50.0 µM,91.8% (active)
same,growth inhibition,[9]; at 1.2 µM,-5%
same,growth inhibition,[9]; at 3.7 µM,4%
same,growth inhibition,[9]; at 11.0 µM,92% (active)
same,growth inhibition,[9]; at 33.0 µM,89% (active)
same,growth inhibition,[9]; at 100.0 µM,84% (active)
same,growth inhibition,[10]; [17],7%
same,growth inhibition,[10]; [18],7%
same,growth inhibition,[10]; at 50.0 µM,91.3% (active)
same,growth inhibition,[11]; at 1.2 µM,-2%
same,growth inhibition,[11]; at 3.7 µM,10%
same,growth inhibition,[11]; [17],14%
same,growth inhibition,[11]; at 11.0 µM,93% (active)
same,growth inhibition,[11]; at 33.0 µM,89% (active)
same,growth inhibition,[11]; [18],14%
same,growth inhibition,[11]; at 50.0 µM,92% (active)
same,growth inhibition,[11]; at 100.0 µM,89% (active)
same,growth inhibition,[12]; at 1.2 µM,0%
same,growth inhibition,[12]; at 3.7 µM,35%
same,growth inhibition,[12]; at 11.0 µM,95% (active)
same,growth inhibition,[12]; at 33.0 µM,92% (active)
same,growth inhibition,[12]; at 100.0 µM,93% (active)
same,growth inhibition,[13]; at 1.2 µM,7%
same,growth inhibition,[13]; at 3.7 µM,47%
same,growth inhibition,[13]; at 11.0 µM,93% (active)
same,growth inhibition,[13]; at 33.0 µM,92% (active)
same,growth inhibition,[13]; at 100.0 µM,91% (active)
same,growth inhibition,[14]; at 1.2 µM,1%
same,growth inhibition,[14]; at 3.7 µM,44%
same,growth inhibition,[14]; at 11.0 µM,94% (active)
same,growth inhibition,[14]; at 33.0 µM,90% (active)
same,growth inhibition,[14]; at 100.0 µM,90% (active)
same,growth inhibition,[15]; [17],44%
same,growth inhibition,[15]; [18],44%
same,growth inhibition,[15]; at 50.0 µM,89% (active)
same,growth inhibition,[16]; at 1.2 µM,25%
same,growth inhibition,[16]; at 3.7 µM,82% (active)
same,growth inhibition,[16]; at 11.0 µM,92% (active)
same,growth inhibition,[16]; at 33.0 µM,86% (active)
same,growth inhibition,[16]; at 100.0 µM,88% (active)
O=[N+]([O-])[O][Sn]([O][Sn]([O][N+](=O)[O-])([c]1ccccc1)[c]1ccccc1)([c]1ccccc1)[c]1ccccc1,growth inhibition,[1]; at 1.2 µM,6%
same,growth inhibition,[1]; at 3.7 µM,9%
same,growth inhibition,[1]; at 11.0 µM,13%
same,growth inhibition,[1]; at 33.0 µM,32%
same,growth inhibition,[1]; at 100.0 µM,57%
same,growth inhibition,[2]; at 1.2 µM,-3%
same,growth inhibition,[2]; at 3.7 µM,-7%
same,growth inhibition,[2]; at 11.0 µM,-11%
same,growth inhibition,[2]; at 33.0 µM,-2%
same,growth inhibition,[2]; at 100.0 µM,62%
same,growth inhibition,[3]; at 1.2 µM,8%
same,growth inhibition,[3]; at 3.7 µM,-2%
same,growth inhibition,[3]; at 11.0 µM,0%
same,growth inhibition,[3]; at 33.0 µM,20%
same,growth inhibition,[3]; at 100.0 µM,99% (active)
same,growth inhibition,[4]; at 1.2 µM,8%
same,growth inhibition,[4]; at 3.7 µM,10%
same,growth inhibition,[4]; at 11.0 µM,25%
same,growth inhibition,[4]; at 33.0 µM,10%
same,growth inhibition,[4]; at 100.0 µM,94% (active)
same,growth inhibition,[5]; at 1.2 µM,16%
same,growth inhibition,[5]; at 3.7 µM,20%
same,growth inhibition,[5]; [17],25%
same,growth inhibition,[5]; at 11.0 µM,16%
same,growth inhibition,[5]; at 33.0 µM,28%
same,growth inhibition,[5]; [18],66%
same,growth inhibition,[5]; at 50.0 µM,65.2%
same,growth inhibition,[5]; at 100.0 µM,85% (active)
same,growth inhibition,[6]; at 1.2 µM,9%
same,growth inhibition,[6]; at 3.7 µM,0%
same,growth inhibition,[6]; [17],11%
same,growth inhibition,[6]; at 11.0 µM,16%
same,growth inhibition,[6]; at 33.0 µM,14%
same,growth inhibition,[6]; [18],44%
same,growth inhibition,[6]; at 50.0 µM,57.6%
same,growth inhibition,[6]; at 100.0 µM,86% (active)
same,growth inhibition,[7]; at 1.2 µM,0%
same,growth inhibition,[7]; at 3.7 µM,-8%
same,growth inhibition,[7]; at 11.0 µM,-7%
same,growth inhibition,[7]; at 33.0 µM,22%
same,growth inhibition,[7]; at 100.0 µM,94% (active)
same,growth inhibition,[8]; [17],35%
same,growth inhibition,[8]; [18],94% (active)
same,growth inhibition,[8]; at 50.0 µM,70% (active)
same,growth inhibition,[9]; at 1.2 µM,-32%
same,growth inhibition,[9]; at 3.7 µM,-48%
same,growth inhibition,[9]; at 11.0 µM,-34%
same,growth inhibition,[9]; at 33.0 µM,-30%
same,growth inhibition,[9]; at 100.0 µM,29%
same,growth inhibition,[10]; [17],3%
same,growth inhibition,[10]; [18],26%
same,growth inhibition,[10]; at 50.0 µM,30.2%
same,growth inhibition,[11]; at 1.2 µM,8%
same,growth inhibition,[11]; at 3.7 µM,-4%
same,growth inhibition,[11]; [17],23%
same,growth inhibition,[11]; at 11.0 µM,-7%
same,growth inhibition,[11]; at 33.0 µM,6%
same,growth inhibition,[11]; [18],84% (active)
same,growth inhibition,[11]; at 50.0 µM,72.5% (active)
same,growth inhibition,[11]; at 100.0 µM,62%
same,growth inhibition,[12]; at 1.2 µM,-47%
same,growth inhibition,[12]; at 3.7 µM,-47%
same,growth inhibition,[12]; at 11.0 µM,-25%
same,growth inhibition,[12]; at 33.0 µM,-26%
same,growth inhibition,[12]; at 100.0 µM,58%
same,growth inhibition,[13]; at 1.2 µM,7%
same,growth inhibition,[13]; at 3.7 µM,-3%
same,growth inhibition,[13]; at 11.0 µM,5%
same,growth inhibition,[13]; at 33.0 µM,35%
same,growth inhibition,[13]; at 100.0 µM,94% (active)
same,growth inhibition,[14]; at 1.2 µM,-6%
same,growth inhibition,[14]; at 3.7 µM,-12%
same,growth inhibition,[14]; at 11.0 µM,-24%
same,growth inhibition,[14]; at 33.0 µM,51%
same,growth inhibition,[14]; at 100.0 µM,98% (active)
same,growth inhibition,[15]; [17],19%
same,growth inhibition,[15]; [18],67%
same,growth inhibition,[15]; at 50.0 µM,68%
same,growth inhibition,[16]; at 1.2 µM,-12%
same,growth inhibition,[16]; at 3.7 µM,-12%
same,growth inhibition,[16]; at 11.0 µM,-11%
same,growth inhibition,[16]; at 33.0 µM,5%
same,growth inhibition,[16]; at 100.0 µM,90% (active)
